A selection: hits, their analogues and other compounds. The true share with any hit is near 2.3%.
VDR inhibitor = inhibitors of human vitamin D receptor; 400,000 compounds, 0.93% hits; AID 504847; VDR-SRC2-3 peptide fluorescence polarization, 2 h; P11473; Potency, µM, for the others: max response, negative = inhibition, actives largely listed as inhibitors; also: potency is read from the fitted curve at half-maximal effect; % is scaled to controls: 0 for no effect and ±100 for the full control effect
Target sequence (P11473 whole entry, looked up): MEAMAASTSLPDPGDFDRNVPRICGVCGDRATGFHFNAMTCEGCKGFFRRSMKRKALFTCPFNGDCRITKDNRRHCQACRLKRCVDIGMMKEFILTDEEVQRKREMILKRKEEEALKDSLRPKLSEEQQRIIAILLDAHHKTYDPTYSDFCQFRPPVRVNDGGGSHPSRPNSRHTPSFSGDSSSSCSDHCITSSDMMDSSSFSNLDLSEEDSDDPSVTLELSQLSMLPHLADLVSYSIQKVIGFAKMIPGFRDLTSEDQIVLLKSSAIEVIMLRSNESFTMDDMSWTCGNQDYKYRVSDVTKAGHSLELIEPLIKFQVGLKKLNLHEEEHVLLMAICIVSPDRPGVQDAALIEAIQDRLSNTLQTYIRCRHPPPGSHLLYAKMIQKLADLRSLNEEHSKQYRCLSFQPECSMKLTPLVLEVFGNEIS
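Measured by FP: displacement of SRC2-3 coactivator peptide from VDR by library compounds, following a two-hour ambient incubation.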
HttQ103 aggreg = mutant huntingtin aggregation inhibition; PC12 HttQ103-GFP aggregates, Acumen cytometry, 40 h; Potency, µM (titrated, usually from 46.1 µM), for inactives: at the top dose activity change, negative = inhibition, most hits filed as inhibitors; 220,000 compounds, 1.1% hits; AID 1688; also: potency is read from the fitted curve at half-maximal effect; % is scaled to controls: 0 for no effect and ±100 for the full control effect; nearly all actives have a fitted effect of over 60% in size
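Read-out: GFP aggregate count by laser scanning cytometer (488 nm excitation, 500-530 nm emission, 1–25 µm objects >6 SD above background). Cells: PC12, inducible HTTex1-Q103-GFP, 100 nM tebufenozide; compounds titrated.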
HTT ATP protect = cytoprotection in Huntington HTT-Q103 PC12 cell model; PC12 HTT-Q103 induced, cytoprotection, ATP luminescence, 40 h; Potency, µM (doses to about 56.4 µM), without a hit: cytoprotection (ATP increase), hits mostly activators; 230,000 compounds, 0.14% hits; also: potency is read from the fitted curve at half-maximal effect; % of control where 0% means no effect; nearly all actives have a fitted effect of over 45% in size
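Compounds were screened for protection of PC12 cells against cell death after tebufenozide induction (100 nM final) of mutant Huntingtin exon 1 (Q103) fused to GFP.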
KDM4E inh = JMJD2E (human) inhibition | B2RXH2 | JMJD2E catalytic domain, FDH-coupled NADH fluorescence (FDH is formaldehyde dehydrogenase) | Potency, µM (series often up to 57.1 µM), for inactives: at the highest dose activity change, negative = inhibition, actives largely listed as inhibitors | 230,000 compounds, 1.6% hits | AID 2147; active = well fitted inhibition curve with a large enough effect, not every such curve was filed as active; inconclusive = small, poorly fitted or top-dose-only effect, or another doubt; inactive = no such curve, though single readings can be large or run the other way;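 also: potency is read from the fitted curve at half-maximal effect; 0% = wells with enzyme and -100% = buffer wells without enzyme; nearly all actives have a fitted effect of over 50% in size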
RGS12 GoLoco inh = inhibitors of human Gai1-RGS12 GoLoco interaction (red fluorophore); P63096; 230,000 compounds, 0.44% hits; Potency, µM (top dose mostly 61.6 µM), for inactives: at the top dose activity, negative = inhibition, actives largely listed as inhibitors; Gai1:RGS12 GoLoco peptide FP, rhodamine, 10 min; AID 880; active = well fitted inhibition curve with a large enough effect, not every such curve was filed as active; inactive = no such curve, though single readings can be large or run the other way; also: potency is read from the fitted curve at half-maximal effect; % is scaled to controls: 0 for no effect and ±100 for the full control effect; nearly all actives have a fitted effect of over 30% in size
Target sequence (P63096 whole entry, looked up): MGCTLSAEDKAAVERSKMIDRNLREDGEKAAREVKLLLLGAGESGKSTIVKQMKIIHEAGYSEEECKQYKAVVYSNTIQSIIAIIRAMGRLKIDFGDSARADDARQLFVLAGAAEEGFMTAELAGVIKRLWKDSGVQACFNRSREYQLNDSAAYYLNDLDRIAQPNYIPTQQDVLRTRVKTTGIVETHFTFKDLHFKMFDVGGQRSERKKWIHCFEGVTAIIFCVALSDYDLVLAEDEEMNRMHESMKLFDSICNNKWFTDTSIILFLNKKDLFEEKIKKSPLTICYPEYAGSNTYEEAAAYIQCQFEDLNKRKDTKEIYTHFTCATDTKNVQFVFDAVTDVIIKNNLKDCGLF
Coupling enz = counter-screen for Giardia aldolase inhibitors: coupling enzyme system | coupling enzyme system counterscreen, AmpLite Red fluorescence | 290,000 compounds, 0.67% hits | AID 2472 | activity change, negative = inhibition, % at 58.2 µM, hits read low; in the data active = activity change below about -30%; also: % is scaled to controls: 0 for no effect and ±100 for the full control effect
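First, compound is pin-transferred into glyceraldehyde-3-phosphate coupling-enzyme reagent at 57.5 uM final and held 10 min at RT. Next, substrate, coupling system and AmpLite Red are added. After 20 min RT, fluorescence (525/598 nm) is read.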
* marks the source's active call; other numbers are inactive results; ? = inconclusive; / = not tested or not shown; ! = not confirmed by another sample; [ ] = remark or other dose. Unless noted, calls follow the shape of the dose curve; as a rule, active = well fitted curve in the direction sought with a large enough effect; inconclusive = small, poorly fitted or top-dose-only effect, or another doubt; inactive = no such curve, though single readings can be large; an effect the other way counts as inactive or inconclusive.

SMILES	VDR inhibitor	HttQ103 aggreg	HTT ATP protect	KDM4E inh	RGS12 GoLoco inh	Coupling enz
O=c1c2cc(F)ccc2sn1-c1ccccc1	20µM*	/	/	/	/	/
C=CCOc1ccccc1C(=O)/C=C1/C(=O)Nc2ccccc21	22µM*	/	/	/	/	-1
Cc1ccc(/C([O-])=C(/C(=S)Nc2ccc(SC(F)F)cc2)[n+]2ccccc2)cc1[N+](=O)[O-]	?	-25%	-5%[10 µM]	0%	48%	-31*
COc1cc(NC(=S)N2CCN(c3ccccn3)CC2)cc(OC)c1	-17%	8.9µM*	21%[10 µM]	-14%	/	1
O=S(=O)(c1ccc(Br)cc1)c1nnn2c1nc(NCc1ccc3c(c1)OCO3)c1sccc12	6%	/	/	/	/	/
C=CCOn1c(=O)c(-c2ccccc2)[n+]([O-])c2ccccc21	-1%	-3%	-23%	20µM*	5%	-6
CC1(C)OC[C@@H]2O[C@@]3(C(=O)O)OC(C)(C)O[C@@H]3[C@@H]2O1	-11%	0%	14%	/	/	/
COc1ccc(OC)c(-c2nc3c(C)n[nH]c(=O)c3[nH]2)c1	1%	13µM*	-24%[10 µM]	?	3%	0
O=C(c1ccc(CS(=O)(=O)c2c(Cl)cccc2Cl)o1)N1CCCC1	-19%	-4%	-6%	-4%	0%	0
O=C(CCCc1ccccc1)Nc1ccc(Br)cc1F	22µM*	/	/	/	/	0
Fc1ccc(-c2nnc(CN3CCC(c4nc5ccccc5s4)CC3)o2)cc1	8%	11µM*	-20%	-19%	2%	3
COC(=O)c1c(-c2cccs2)csc1NC(=O)COc1ccccc1	-18%	/	/	/	/	/
C[N+]1(CC2COC3(CCCCC3)O2)CCCCC1 (centres undefined)	8%	-34%[9.22 µM]	8%[10 µM]	2%	8.9µM*	0
COc1ccc(C(=O)/C=C/c2cccc(OCc3ccccc3)c2)cc1CSCC(=O)O	13µM*	/	/	/	/	13
COC(=O)CCC(=O)OC1(C)C(=O)C2=CN(CC3CC3)C(c3ccc(OC)cc3)=CC2=C(Br)C1=O (centres undefined)	?	-2%[9.22 µM]	-39%[10 µM]	13µM*	23%[14.2 µM]	-32*
CC1=NN(c2ccc(Br)cc2)C(=O)/C1=C/c1ccc(-c2ccccc2C(=O)O)o1	?	/	/	/	/	12
O=C(Nc1ccc(C(=O)N2CCCCC2)cc1)c1ccc([N+](=O)[O-])cc1	-4%	/	/	/	/	5
CCOc1ccc2[nH]c(=O)c(C(c3nnnn3Cc3ccco3)N3CCN(C)CC3)cc2c1 (centres undefined)	9%	?	-71%[10 µM]	?	14%	-67*
O=C1CCn2c1c(O)c1ccccc1c2=O	-3%	/	/	/	/	/
O=C(Nc1sc2c(c1C(=O)O)CCCC2)c1ccc(Cl)cc1	-17%	/	/	/	/	-36*
Nc1ccc(N(CCO)CCO)cc1	?	-15%[9.22 µM]	2%[10 µM]	32%	8.9µM*	-38*
COc1ccc2nc(NC(=O)c3ccc(-c4cccc([N+](=O)[O-])c4)o3)sc2c1	/	0%	-11%[10 µM]	-8%	2.2µM*	3
CCNC(=O)c1ccc(NS(=O)(=O)c2ccc3[nH]c(=O)[nH]c3c2)cc1	2%	/	/	/	/	/
NC(=O)C1=C(c2ccccc2)c2ccccc2C1=O	40µM*	/	/	/	/	/
O=C1Cc2c([nH]c3ccc(Br)cc23)-c2ccccc2N1	?	/	16µM*!	?	1%	2
SMILES	VDR inhibitor	HttQ103 aggreg	HTT ATP protect	KDM4E inh	RGS12 GoLoco inh	Coupling enz
COC(=O)C1(C(=O)OC)CC2=CC(CC2=O)Cc2ccccc2[C@@H]1C[N+](=O)[O-] (some centres undefined)	-11%	/	3%	-4%	22µM*	0
COc1cc(C)cc(C(=O)O)c1C1=C(O)c2cccc(O)c2C(=O)C1=O	-6%	15%[9.22 µM]	18%[10 µM]	?	-1%	-12
CN(C)CC#CCCCCCCC#CCN(C)C	/	-2%	11%[10 µM]	-11%	3%	3
C[C@@]1(C(NC(=O)c2cccs2)c2ccc(-c3ccccc3)cc2)C[C@H]1C1CCCCC1 (some centres undefined)	/	/	-144%	1%	3%	-3
CCc1cc2c3c([nH]c2cc1S(=O)(=O)NCCCOC)CC(C)(C)CC3=O	12%	/	/	/	/	-1
CC(OC(=O)C1CC2CCCC(C1)C2=O)C(=O)Nc1cccc([N+](=O)[O-])c1 (centres undefined)	-5%	/	/	/	/	/
Cc1cc(C(=O)CSc2nc3ccc(Cl)cc3[nH]2)c(C)n1C	4%	15%	12%[10 µM]	-17%	31%	-4
Cc1cc(C)cc(NC(=O)C(Cc2ccccc2)N2Cc3ccccc3C2=O)c1 (centres undefined)	2%	/	/	/	/	/
Cc1c(Cl)c(C(=O)NNC(=S)Nc2ccccc2)nn1C	-7%	4%	-4%	10µM*	2%	1
CCN(CC)c1ccc(N=Cc2ccc(N(CC)CC)cc2O)cc1	50µM*	-5%	-23%	?	112%	-13
CCOC(=O)c1c(C)n(C)c2ccc(O)c(CN3CCN(C)CC3)c12	-5%	2%	-17%	-11%	-4%	-8
COc1ccc(S(=O)(=O)N2CCCC(C(F)(F)F)C2)cc1 (centres undefined)	-13%	-6%[9.22 µM]	1%	-1%	9%	0
COc1cccc(NC(=O)CSC(N)=O)c1	22µM*	-16%	/	3%	16%	0
C=C1c2cccc(O)c2C(O)=C2C(=O)[C@]3(O)C(O)=C(C(N)=O)C(=O)C(N(C)C)C3C(O)C12 (some centres undefined)	35µM*	/	/	8.9µM*	-15%	-5
O=C(Cc1cccs1)NCCSc1c(-c2ccc(Cl)cc2)[nH]c2ccccc12	-9%	22µM*	/	?	6%	-6
COc1ccc(C(=O)O/N=C/c2c(C(F)(F)F)nn(C)c2SCc2ccccc2Cl)cc1	6%	10µM*	-93%	11%	4%	-5
Cc1nnc(NCc2ccccc2)c2ccccc12	-10%	/	/	/	/	-3
COc1ccc(S(=O)(=O)NCc2ccccc2Cl)cc1OC	18%	11%	-2%	0%	-9%	-4
CN(C)c1ccc(-c2cncnc2Nc2ccc(F)cc2)cc1	45µM*	/	-206%	/	-26%	-22
Cc1c(CNC2CCCCCC2)c(C(=O)O)c(C)n1Cc1cccc(Cl)c1	0%	/	/	/	/	/
CCOC(=O)C1=CC(OC(CC)CC)C(NC(C)=O)C(N)C1 (centres undefined)	2%	10%	-40%	-18%	32µM*	6
Clc1ccc2[nH]c3c(N4CCC5(CC4)OCCO5)ncnc3c2c1	-13%	8.9µM*	-98%	?	-2%	-4
CC(=O)Nc1ccc(S(=O)(=O)NC2(C(F)(F)F)C(=O)Nc3c2c(=O)[nH]c(=O)n3-c2cccc(Cl)c2)cc1 (centres undefined)	-4%	/	/	/	/	/
CCC1CCCCN1CCCNC(=O)CSc1nc2nc(C)c(Cc3ccc(C)cc3)c(C)n2n1 (centres undefined)	-2%	/	/	/	/	3
C[C@H]1[C@H](C)CC[C@@]2(C(=O)O)CC[C@]3(C)C(=CC[C@H]4[C@@]5(C)C[C@@H](O)[C@H](O)[C@@](C)(CO)[C@@H]5CC[C@@]43C)[C@@H]12	/	/	16%	/	/	/
O=C(O)COc1ccc(/C=C/C(=O)c2ccc3ccccc3c2)cc1	28µM*	/	/	/	/	4
